For six compounds, outcome and AC50 results are on record in PubChem BioAssay (EPA / NIEHS).

Several values for one entry are separate records, joined by “and”; a condition that tells them apart may be missing. Identical values can stand only once. Records with an inconclusive call do not appear. Activity calls are given as the source filed them. The calls were made as follows, unless noted: active = hit-call score of the fitted dose curve at least 0.9, where 1 is the maximum; inactive = score below 0.9.

One may read the AC50 as the concentration at which the activity in the assay is half-maximal.

Assay [1] in a line: ACEA_ER_80hr: ACEA Biosciences xCELLigence Real-Time Cell Analysis on Estrogen Receptor Agonism for Proliferation (AID 2282667; active = hit-call score of the fitted dose curve at least 0.9, where 1 is the maximum). Conditions: T47D proliferation, impedance (xCELLigence), 80 h. In short, it runs like this: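 Estrogen-driven proliferation is captured as electrode impedance in T47D cells 80 h after compound addition. Test articles ran at 8 concentrations, 1:4 dilutions from 100 uM final, in two replicate plates.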

A short description of assay [2]: APR_HepG2_CellCycleArrest_24hr: Apredica 24-hour HepG2 Assay for Cell Cycle Arrest (AID 2282905).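 Also: cell cycle arrest scored as ratio of 2N to 4N nuclear DNA content.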 Particulars: imaging, actives raise or lower the signal. In short, it runs like this:
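Compounds (0.39 to 200 uM, final DMSO 0.5% v/v) are applied to HepG2 cells for 24 hours; cells are then fixed, permeabilized and nuclei labeled with Hoechst 33342. Automated imaging measures DNA content, and activity is fitted in both directions against DMSO.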

A short description of assay [3]: APR_HepG2_NuclearSize_24hr: Apredica 24-hour HepG2 Assay for Nuclear Size (AID 2282907). Particulars: high-content imaging, actives raise or lower the signal. In short, it runs like this:
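Nuclear size is measured by fluorescence high-content imaging of Hoechst-labelled HepG2 nuclei after 24 hr of treatment (0.39–200 uM, 0.5% DMSO). Cells are fixed in 3.7% formaldehyde before staining, and DMSO serves as the baseline for bidirectional curve fitting.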

A short description of assay [4]: APR_HepG2_CellLoss_24hr: Apredica 24-hour HepG2 Assay for Cell Loss (AID 2282908).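 As to AC50: fit in both directions so a hit may be cell loss or gain.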 Particulars: high-content imaging. The method in brief:
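Nuclear count serves as the viability measure: treated cells are fixed, permeabilized and labelled with Hoechst 33342, and six images per well are analysed to identify valid nuclei. Doses span 0.39–200 uM, and activity in either direction is scored against DMSO.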

Assay [5] in a line: APR_HepG2_MicrotubuleCSK_24hr: Apredica 24-hour HepG2 Assay for Microtubule CSK Stabilty (AID 2282909). Conditions: HepG2 microtubule cytoskeleton imaging, actives raise or lower the signal. The method in brief: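 Compounds were applied to HepG2 cells for 24 hours across 0.39–200 uM in duplicate, with final DMSO at 0.5% v/v. Fixed, permeabilized cells were labeled for alpha-tubulin and nuclei, and tubulin fluorescence was quantified by imaging, fitted bidirectionally against DMSO.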

Assay [6] can be described thus: APR_HepG2_MitoticArrest_24hr: Apredica 24-hour HepG2 Assay for Mitotic Arrest (AID 2282910). Conditions: high-content imaging, actives raise or lower the signal. The method in brief: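 HepG2, 24 hr dosing, 0.39–200 uM, 0.5% DMSO final. Formaldehyde-fixed, Triton-permeabilised, anti-phospho-histone H3 plus Hoechst. ArrayScan imaging at 20x; bidirectional fit vs DMSO baseline.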

Assay [7] is described as follows: APR_HepG2_MitoMembPot_24hr: Apredica 24-hour HepG2 Assay for Mitochondrial Membrane Potential (AID 2282911). Particulars: imaging, actives raise or lower the signal. In short, it runs like this: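 Mitochondrial dye uptake (MitoTracker Red CMXRos, 250 nM, 30 min pre-fixation) in HepG2 after 24 hr compound exposure, 0.39–200 uM; ArrayScan images at 20x, activity fitted in both directions relative to DMSO.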

Assay [8] in a line: APR_HepG2_MitoMass_24hr: Apredica 24-hour HepG2 Assay for Mitochondrial Mass (AID 2282912). Conditions: high-content imaging, actives raise or lower the signal. In short, it runs like this:
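After 24 hr of treatment at 0.39 to 200 uM, HepG2 cells take up 250 nM MitoTracker Red CMXRos for 30 min and are then fixed with 3.7% formaldehyde. Per-well images are quantified, and any change in either direction is scored against solvent.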

The nature of assay [9]: APR_HepG2_p53Act_24hr: Apredica 24-hour HepG2 Assay for p53 Activation (AID 2282913).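 Also: p53 protein immunofluorescence averaged per cell in HepG2 with Hoechst nuclei.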 Conditions: high-content imaging, actives raise or lower the signal. In short, it runs like this:
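Following 24 hr dosing of HepG2 at 0.39–200 uM, the cells undergo formaldehyde fixation, Triton permeabilization and multiplexed antibody labeling that includes p53 (Cy5). Signal from the imaging is referenced to DMSO solvent controls.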

A short description of assay [10]: APR_HepG2_CellCycleArrest_72hr: Apredica 72-hour HepG2 Assay for Cell Cycle Arrest (AID 2282914). Particulars: high-content imaging, actives raise or lower the signal. The method in brief:
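Using multiplexed high-content imaging, HepG2 nuclei stained with Hoechst 33342 (2 ug/mL) were analysed for DNA content after fixation and permeabilization. Treatment lasted 72 hr across 0.39–200 uM in duplicate with final DMSO 0.5% v/v; DMSO served as negative control.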

Assay [11] in a line: APR_HepG2_CellLoss_72hr: Apredica 72-hour HepG2 Assay for Cell Loss (AID 2282915). Conditions: high-content imaging. The method in brief:
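HepG2 cells exposed 72 h to compound at 0.39–200 uM (10 concentrations, duplicate) in 0.5% DMSO. Fixed with 3.7% formaldehyde and Hoechst 33342-stained. Imaged at 20x; nuclear count gives cell number, fitted bidirectionally versus DMSO.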

Assay [12] can be described thus: APR_HepG2_P-H2AX_72hr: Apredica 72-hour HepG2 Assay for H2AX Phosphorylation (AID 2282916).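 Also: phospho-histone H2A.x immunostain intensity per cell marking DNA damage.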 Particulars: imaging, actives raise or lower the signal. The method in brief:
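Human hepatoma HepG2 cells are dosed across ten concentrations (0.39 to 200 uM, 0.5% v/v DMSO) and incubated 72 hr. Phospho-histone H2A.x is then detected by antibody staining alongside c-Jun and Hoechst, and quantified by automated fluorescence imaging.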

Assay [13] in a line: APR_HepG2_MitoMembPot_72hr: Apredica 72-hour HepG2 Assay for Mitochondrial Membrane Potential (AID 2282917). Particulars: imaging, actives raise or lower the signal. In short, it runs like this:
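HepG2 cells dosed 72 hr with compound at 0.39–200 uM in duplicate, 0.5% v/v DMSO final. Mitochondria stained with 250 nM MitoTracker Red CMXRos for 30 min before formaldehyde fixation, imaged by high-content fluorescence; bidirectional fit versus DMSO.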

Assay [14] is described as follows: APR_HepG2_MitoticArrest_72hr: Apredica 72-hour HepG2 Assay for Mitotic Arrest (AID 2282918). Particulars: high-content imaging, actives raise or lower the signal. In short, it runs like this:
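Using high-content imaging of fixed HepG2 cells, phospho-histone H3 signal was measured following a 72 hr incubation with ten-point compound dilutions up to 200 uM. DMSO served as the negative control and baseline for bidirectional curve fitting.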

A short description of assay [15]: APR_HepG2_MicrotubuleCSK_72hr: Apredica 72-hour HepG2 Assay for Microtubule CSK Stabilty (AID 2282919). Particulars: HepG2 microtubule cytoskeleton, high-content imaging, actives raise or lower the signal. In short, it runs like this:
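HepG2, 72 hr cmpd exposure, 0.39–200 uM (10 pts, duplicate), 0.5% DMSO. 3.7% formaldehyde fix, 0.5% Triton perm, anti-alpha-tubulin/Cy5 plus Hoechst. HCS fluorescence intensity; bidirectional fit vs DMSO baseline; taxol as positive control.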

Assay [16] can be described thus: APR_HepG2_P-H2AX_24hr: Apredica 24-hour HepG2 Assay for H2AX Phosphorylation (AID 2282920). Particulars: high-content imaging, actives raise or lower the signal. In short, it runs like this: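 Human HepG2 liver cells, treated 24 hr with test chemicals (0.39–200 uM, final DMSO 0.5% v/v), are fixed and co-stained for phospho-H2A.x and c-Jun with Hoechst. Imaged intensity is fitted in both directions against DMSO controls.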

The nature of assay [17]: APR_HepG2_StressKinase_72hr: Apredica 72-hour HepG2 Assay for Stress Kinase (AID 2282921). Conditions: HepG2 stress kinase (phospho-c-Jun) imaging, actives raise or lower the signal. In short, it runs like this: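 After a 72 h compound treatment spanning 0.39 to 200 uM, formaldehyde-fixed cells are labelled for phosphorylated c-Jun and nuclei, imaged by automated fluorescence microscopy, and activity is fitted in both directions relative to DMSO controls.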

Assay [18] is described as follows: APR_HepG2_StressKinase_24hr: Apredica 24-hour HepG2 Assay for Stress Kinase (AID 2282922). Particulars: HepG2 stress kinase (phospho-c-Jun) imaging, actives raise or lower the signal. In short, it runs like this: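 Read-out: phospho-c-Jun immunofluorescence (Cy3 secondary) quantified by high-content imaging at 20x, nuclei defined by Hoechst 33342. Human HepG2 liver cells dosed 24 hr, 0.39–200 uM, DMSO 0.5% v/v; gain or loss of signal fitted relative to DMSO.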

Assay [19] is described as follows: APR_HepG2_p53Act_72hr: Apredica 72-hour HepG2 Assay for p53 Activation (AID 2282923).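 Also: average cellular p53 protein immunofluorescence intensity in HepG2 cells.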 Particulars: high-content imaging, actives raise or lower the signal. The method in brief: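 Imaging-based endpoint: after 72 hr compound exposure (up to 200 uM, 0.5% DMSO), fixed and permeabilized monolayers were labelled with anti-p53 antibody and imaged; signal change in either direction was fitted relative to DMSO controls.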

Assay [20] can be described thus: APR_HepG2_MitoMass_72hr: Apredica 72-hour HepG2 Assay for Mitochondrial Mass (AID 2282924).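 Also: MitoTracker Red CMXRos stain intensity per cell imaged as mitochondrial mass.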 Conditions: high-content imaging, actives raise or lower the signal. The method in brief: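 Read-out: MitoTracker Red fluorescence intensity from automated imaging (20x, six fields per well) in human HepG2 liver cells. Dosing ran 72 hr, 0.39–200 uM, 0.5% DMSO; bidirectional curve fitting versus DMSO baseline.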

`CCCCCCCCCCCCN1CCCC1=O`: the result in assay [1], in assay [5], in assay [7], in [9], in [13] and in assay [18] was inactive. The concentration at half-maximal activity (AC50) in [2] was 53.5 µM (active); in [3], 75.3 µM (active); in [4], 47.4 µM (active); in assay [6], 68.7 µM (active); in [8], 51 µM (active); in [10], 42.6 µM (active). Also, the AC50 in [11] was 72.4 µM (active); in [12], 58.6 µM (active); in assay [14] it was 62.4 µM (active); in assay [15], 53.3 µM (active); in assay [16] it was 67.2 µM (active); in [17], 67.5 µM (active). Also, the concentration at half-maximal activity (AC50) in assay [19] was 61.3 µM (active); in assay [20], 109 µM (active).
In the case of `C#C[C@]1(O)CC[C@H]2[C@@H]3CCC4=CC(=O)CC[C@@H]4[C@H]3CC[C@@]21C`, the AC50 in assay [1] was 3.95 nM (active) and 5.39 nM (active) and 91.8 nM (active). Also, the compound was called inactive in assay [2], in assay [3], in assay [4], in assay [5], in assay [6] and in assay [7]. Also, the call in assay [8], in assay [9], in assay [10], in assay [11], in assay [12] and in assay [13] was inactive. Besides, the result in [14], in assay [15], in [16], in [17], in assay [18] and in assay [19] was inactive. The compound was classed as inactive in [20].
`OCCC(F)(F)C(F)(F)C(F)(F)C(F)(F)C(F)(F)C(F)(F)C(F)(F)C(F)(F)F`: the result in assay [1], in assay [7], in assay [13], in [15] and in [17] was inactive. Also, the half-maximal activity concentration (AC50) in assay [2] is 17.6 µM (active); in assay [3], 75 µM (active); in assay [4], 27.8 µM (active); in [5], 23.1 µM (active); in [6] it was 24.1 µM (active); in [8], 29.9 µM (active). The AC50 was 25.1 µM (active) in [9]; 14.7 µM (active) in assay [10]; 34.8 µM (active) in [11]; 29.7 µM (active) in [12]; 21.8 µM (active) in assay [14]; 26.8 µM (active) in assay [16]. The half-maximal activity concentration (AC50) in [18] is 29.2 µM (active); in assay [19], 29.5 µM (active); in [20], 102 µM (active).
For `O=C(O)Cc1cc(I)c(Oc2cc(I)c(O)c(I)c2)c(I)c1`, the call in [1], in assay [3], in assay [4], in [5], in [6] and in assay [7] was inactive. The compound was classed as inactive in assay [8], in assay [11], in assay [12], in assay [13], in assay [14] and in [15]. Further, the outcome in [16], in assay [17], in assay [18], in [19] and in assay [20] was inactive. Also, the AC50 in assay [2] was 109 µM (active); in assay [9] it was 72.2 µM (active); in assay [10], 72.5 µM (active).
Consider `NC(=O)N1C(=O)C(C(=O)c2cc(Cl)cs2)c2cc(F)c(Cl)cc21` (stereo not given), for which the compound was called inactive in [1], in assay [2], in [3], in [7], in [13] and in assay [18]. Besides, the half-maximal activity concentration (AC50) in [4] is 98.8 µM (active); in assay [5], 75.3 µM (active); in assay [6], 84.7 µM (active); in assay [8], 107 µM (active); in assay [9] it was 105 µM (active); in [10], 96.9 µM (active). Moreover, the AC50 was 62.7 µM (active) in assay [11]; 64.7 µM (active) in [12]; 47.7 µM (active) in [14]; 39.2 µM (active) in assay [15]; 99.8 µM (active) in [16]; 67.4 µM (active) in assay [17]. Also, the AC50 in assay [19] was 59 µM (active); in assay [20], 54.4 µM (active).
`Cc1cc(C)c(O)c(C)c1`: the result in assay [1], in assay [2], in assay [3], in assay [4], in assay [5] and in assay [6] was inactive. The compound was called inactive in [7], in assay [8], in assay [9], in [10], in assay [11] and in assay [12]. Also, the compound was called inactive in [13], in [14], in assay [15], in assay [16], in assay [17] and in [18]. The outcome in [19] and in assay [20] was inactive.
